Rtt109 Vps75: C. albicans Rtt109 histone acetyltransferase inhibition | Q5AAJ8 | purified Rtt109/Vps75, ThioGlo CoA-SH fluorescence, 4 h | inhibition, % at 34.9 µM | hit rate 0.16% among 330,000 | AID 540336;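 active = inhibition of at least 50% in every replicate; inconclusive = best replicate reaches 50% inhibition but some replicates fall short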
Target sequence (Q5AAJ8 whole entry, looked up): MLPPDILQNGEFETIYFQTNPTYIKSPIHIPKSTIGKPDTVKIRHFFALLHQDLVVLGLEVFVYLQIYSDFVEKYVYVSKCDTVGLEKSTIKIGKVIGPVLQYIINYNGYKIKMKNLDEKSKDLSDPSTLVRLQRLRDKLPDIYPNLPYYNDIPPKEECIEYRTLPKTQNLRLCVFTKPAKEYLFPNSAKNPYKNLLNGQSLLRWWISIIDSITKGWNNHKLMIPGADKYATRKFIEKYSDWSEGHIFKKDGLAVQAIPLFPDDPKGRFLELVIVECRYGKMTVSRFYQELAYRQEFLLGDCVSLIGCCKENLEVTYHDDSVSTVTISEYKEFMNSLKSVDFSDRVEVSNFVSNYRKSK
MITF TRPM1 HTS: MITF TRPM1 promoter activation in melanoma cells; SK-MEL-5 TRPM1-promoter luciferase, 24 h; % of positive control, neutral wells = 0; AID 588334; activation, % at 12.5 µM; hit rate 0.75% among 300,000;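 active = mean activation of at least 80% with every replicate also reaching 80%; inconclusive = mean reaches 80% but some replicate falls short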;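 note: 0% = neutral control wells and 100% = parthenolide positive control wells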
esBAF inh: blocks esBAF chromatin remodeling in mouse ES cells | Bmi1-luciferase knock-in reporter, 24 h; 100% = twice the neutral-well signal | AID 602393 | reporter increase, % at 12.5 µM | hit rate 2% among 350,000; in the data active = activation above about 40%; inconclusive = no clear call, values can overlap the other calls;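 note: 0% = median of the plate's neutral control wells and 100% = double that signal; a rise in the Bmi1 reporter signal indicates esBAF inhibition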
Wnt act: Wnt/beta-catenin pathway activation; Wnt/beta-catenin reporter cell assay, activator, plate reader; activation, % at 9.35 µM; hit rate 1.2% among 300,000; AID 743398; in the data active = activation above about 30%, passing the limit was not always enough; inconclusive = no clear call, values can overlap the other calls;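 note: 0% = neutral control wells and 100% = positive control wells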
Statin myotox sup: protects C2C12 myotubes from simvastatin toxicity; ATP luminescence, 48 h; scaled: DMSO 0, geranylgeraniol control 100; rescue of ATP level, % at 7.49 µM; hit rate 0.78% among 330,000;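 active = mean ATP rescue above about 67%, or every replicate alone reaching that limit, limit read from the data, passing the limit was not always enough; inconclusive = no clear call, values can overlap the other calls; inactive = mean under the limit and some replicate under it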;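 note: myotubes were challenged with 10 µM simvastatin during compound exposure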
Numbers without * were called inactive; i = inactive; ? = inconclusive; . = no result shown; ! = not active in a repeat. Compounds with a hit are over-represented: about 3.1% of the library has one in this group of screens.

SMILES | Rtt109 Vps75 | MITF TRPM1 HTS | esBAF inh | Wnt act | Statin myotox sup
CCS(=O)(=O)N1CCCCN2[C@H](CO)[C@H](c3ccc(C4=CCCC4)cc3)[C@H]2C1 | . | . | -3 | . | -5
COC(=O)C(CC(=O)c1ccccc1)CC(=O)c1ccccc1 | -8 | 32 | 53* | 1 | -2
C[C@H]1CN([C@@H](C)CO)C(=O)Cc2cc(NS(=O)(=O)c3ccccc3)ccc2O[C@H]1CN(C)C(=O)Nc1cccc2ccccc12 | . | . | 0 | . | 12
CC(=O)Nc1ccc(-c2ccnc3c2CC(C)(C(=O)NC(C)C)O3)cc1 (stereo not given) | . | . | -1 | 41* | 0
COc1cc(OC)cc(C(=O)NCCn2ccc3ccccc32)c1 | 5 | . | 13 | -3 | -5
Cc1cccn2c(=O)c3cc(C(=O)N4CCCCC4)sc3nc12 | -47 | 14 | 47* | 10 | 2
O=C(Nc1ccc2c(c1)Cc1cc([N+](=O)[O-])ccc1-2)C(F)(F)F | . | . | 42* | 11 | -35
CCNC(=S)Nc1cc2oc3ccccc3c2cc1OC | 5 | 0 | 45* | 2 | -9
COc1cccc(C2=CC(=O)C[C@H](c3ccc4c(c3)OCO4)C2)c1OC | 0 | 57 | 43* | . | 21
COc1ccc(C(=O)Cc2ccc(F)cc2)c(OC)c1 | 4 | 74 | 76* | 23 | -3
COc1ccccc1-c1cc2ccccc2[nH]1 | 5 | 73 | 74* | . | -1
Cc1cccc(C(=O)Nc2cccc(C(=O)N/N=C/c3ccc4c(c3)OCO4)c2)c1 | . | 55 | 60* | 15 | -4
O=C(CC1CCCCC1)NC1CCCC1 | 27 | . | 4 | . | .
O=C(COC(=O)c1ccc(Br)o1)Nc1ccc2c(c1)OCCO2 | 11 | 9 | 2 | 6 | 7
CC(C)C1CC(=O)NC(SCC(=O)Nc2ccc(Br)cc2)=C1C#N (stereo not given) | -7 | 7 | 99* | -3 | -26
CC(C)NC(=O)N(C)C[C@H]1OCCCC[C@H](C)Oc2ccc(NS(=O)(=O)c3ccc(F)cc3)cc2C(=O)N([C@H](C)CO)C[C@H]1C | . | . | -10 | . | .
Cc1ccc(O)c(NC(=O)c2ccco2)c1 | -4 | 17 | 18 | 11 | 24
CN1c2ccsc2/C(=N/Nc2ccc(F)cc2)CS1(=O)=O | 6 | 16 | 64* | 12 | -6
COC(=O)C[C@@H]1C[C@@H]2c3cc(NS(=O)(=O)c4ccc(OC)cc4)ccc3O[C@@H]2[C@@H](CO)O1 | . | . | 2 | . | -7
COc1cc(C2N=C(c3ccccc3)NO2)cc(Br)c1O (stereo not given) | -1 | -7 | 11 | . | 2
COCc1cc(=O)n2[nH]c(-c3cccc(Br)c3)cc2n1 | 1 | 23 | -12 | . | -51
Clc1ccsc1-c1csc(-c2cccnc2)n1 | 1 | 11 | 70* | . | -23
CO[C@H]1CN(C)C(=O)c2ccc(NC(C)=O)cc2OC[C@@H](C)N(Cc2nccs2)C[C@@H]1C | . | . | 0 | . | -5
CCC(=O)Nc1cccc(-c2ccc(N3CCCCC3)nn2)c1 | 13 | 17 | -5 | 29 | -15
O=C(Cc1cccs1)Nc1nc2ccccc2s1 | -5 | 63 | 49* | . | 3
SMILES | Rtt109 Vps75 | MITF TRPM1 HTS | esBAF inh | Wnt act | Statin myotox sup
Cc1ccc(NC(=O)c2ccc(CSc3ccccn3)cc2)c(O)c1 | 4 | . | . | 26 | .
C/C(=N\NC(N)=S)c1ccccc1 | 4 | 1 | . | 4 | .
CCOC(=O)C1CCN(C(=O)c2cc3c(C)cc(C)cc3[nH]2)CC1 | 6 | 9 | 3 | 2 | 8
Cc1ccc(CNc2nc(N)c([N+](=O)[O-])c(Nc3ccc(F)cc3)n2)cc1 | -11 | 10 | 6 | 0 | 123*
CCOC(=O)c1ccc2c(c1)nc(COc1ccc(OC)cc1)n2CC | 4 | 7 | 4 | -1 | 107*
CC(C)NC(=O)Nc1ccc2c(c1)C(=O)N([C@H](C)CO)C[C@@H](C)[C@H](CN(C)S(=O)(=O)c1ccccc1)OCCCC[C@H](C)O2 | . | . | 1 | . | .
CC1=C(C(=O)Nc2ccccn2)C(c2ccccc2Cl)NC(=S)N1 (stereo not given) | -1 | 26 | 66* | 22 | 13
Cc1cccc2c(-c3ccccc3)cc(=O)[nH]c12 | -10 | . | 2 | -4 | 84*
CC(=O)Nc1ccc(NC(=O)CSc2nnc(C3CC3)n2C)cc1 | 1 | . | -4 | 0 | 127*
CCOc1ccc(NC(=O)c2ccco2)cc1 | -1 | 36 | -5 | . | 3
Clc1ccc(/C=N/Nc2ccccn2)cc1 | -1 | 31 | 43* | 56* | 4
CCCC#Cc1ccc([C@H]2[C@@H](CO)N3CCCCN(C(=O)NC4CCCC4)C[C@H]23)cc1 | . | . | -6 | . | -146
C[C@@H]1CN([C@@H](C)CO)C(=O)Cc2cc(NC(=O)CCCCCC(=O)Nc3ccccc3N)ccc2O[C@@H]1CN(C)Cc1ccc(-c2ccccc2)cc1 | . | . | 5 | . | 19
O=C(O)CCn1nnc2ccccc21 | -5 | 1 | . | 47* | .
C[C@@H]1CN([C@@H](C)CO)C(=O)c2cc(NS(=O)(=O)c3cn(C)cn3)ccc2O[C@@H](C)CCCCO[C@H]1CN(C)Cc1ccc(C(F)(F)F)cc1 | . | . | 0 | . | .
O=C(Nc1ccc(Cl)cn1)Nc1ccccc1Cl | 2 | -8 | 35* | 17 | .
COc1ccc(/C(O)=C2/C(=O)C(=O)N(c3ccccn3)C2c2ccc(F)cc2)cc1 (stereo not given) | -2 | 84* | 23 | 1 | 3
COc1ccc(CN(C)C[C@@H]2Oc3ccc(NS(=O)(=O)c4ccc(F)cc4)cc3CC(=O)N([C@H](C)CO)C[C@H]2C)cc1 | . | . | 2 | . | 75*
COc1cccc(NC(=S)Nc2ccc(F)cc2)c1 | 2 | -1 | 6 | 41* | -11
CO[C@@H]1CN(C)C(=O)c2ccc(NS(=O)(=O)c3ccc(C)cc3)cc2OC[C@@H](C)N(C(=O)NC(C)C)C[C@H]1C | . | . | -4 | . | -1
CCC(=O)Nc1cccc2cccnc12 | . | 13 | 3 | 18 | 7
CO[C@@H]1CN(C)C(=O)c2ccc(NC(=O)C3CCCC3)cc2OC[C@H](C)N(CCC(F)(F)F)C[C@@H]1C | . | . | 4 | . | 16
Nc1c2ccccc2nc2ccccc12 | i | -83 | 6 | 69*! | 45
CCSc1ncccc1C(=O)N[C@@H](CCSC)C(=O)OC | . | . | . | 45* | .
COC(=O)C1(C(=O)OC)NOC2C(=O)N(N(C)c3ncc(C(F)(F)F)cc3Cl)C(=O)C21 (stereo not given) | -1 | -14 | -5 | -1 | 0
SMILES | Rtt109 Vps75 | MITF TRPM1 HTS | esBAF inh | Wnt act | Statin myotox sup
Cc1cc(C)c(-c2nc3ccccc3s2)[nH]1 | 1 | 15 | 76* | 14 | 8
COc1ccc(NC(=O)Nc2ccc3c(c2)C(=O)N([C@H](C)CO)C[C@H](C)[C@@H](CN(C)C(=O)CCC(F)(F)F)OCCCC[C@H](C)O3)cc1 | . | . | -3 | . | .
Cc1cc(=O)oc2cc(OCC(=O)Nc3cccc(S(=O)(=O)N(C)C)c3)ccc12 | 3 | 6 | . | -3 | .
c1csc(-c2nc(-c3ccc(-c4ccon4)s3)no2)c1 | -7 | 38 | . | 42* | .
O=C(/C=C/c1cn(CC(O)CN2CCCCC2)c2ccccc12)c1cccs1 (stereo not given) | 4 | 12 | . | 5 | .
Cc1cccc(NC(=O)c2ccc3c(=O)n4c(nc3c2)CCCCC4)n1 | 2 | 3 | -37 | 35* | -11

Assay outcomes as filed in PubChem BioAssay.
